Assay outcomes from PubChem.
Sampled rows, rich in hits. Any-hit rate of the full collection: about 11%.
ALDH1A1 inh: blocks purified human ALDH1A1 activity; hit rate 7.3% among 220,000; P00352; Purified ALDH1A1, NADH fluorescence, propionaldehyde substrate; Potency, µM (doses to about 75.3 µM), for the others: at the highest dose activity, negative = inhibition, usual class: inhibitors; AID 1030;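 further: potency means the concentration at half of the fitted maximal effect; plate controls were no enzyme wells and a reference inhibitor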
Target sequence (P00352 whole entry, looked up): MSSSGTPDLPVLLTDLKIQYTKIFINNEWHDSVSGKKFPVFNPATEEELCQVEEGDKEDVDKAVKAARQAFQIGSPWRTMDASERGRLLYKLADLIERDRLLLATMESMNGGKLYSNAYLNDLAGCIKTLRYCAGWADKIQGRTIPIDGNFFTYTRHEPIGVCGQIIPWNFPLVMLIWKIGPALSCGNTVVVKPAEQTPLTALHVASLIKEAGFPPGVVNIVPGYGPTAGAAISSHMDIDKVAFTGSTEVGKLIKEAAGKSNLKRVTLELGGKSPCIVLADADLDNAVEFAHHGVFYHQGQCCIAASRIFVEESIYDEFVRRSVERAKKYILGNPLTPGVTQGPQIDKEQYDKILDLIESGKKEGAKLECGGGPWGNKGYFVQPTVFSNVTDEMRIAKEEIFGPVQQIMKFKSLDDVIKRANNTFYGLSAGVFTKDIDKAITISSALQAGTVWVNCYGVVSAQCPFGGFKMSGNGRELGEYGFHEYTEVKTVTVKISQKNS
PNC assembly inh: blocks assembly of the perinucleolar compartment | AID 2417 | hit rate 3.1% among 140,000 | PC3M PTB-GFP, PNC prevalence imaging, 16 h; active compounds read low | activity change (PNC), negative = inhibition, % at 10 µM;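 active means readout at or below -70, meaning at least 70% loss of cells showing the perinucleolar compartment, a nuclear body marking cancer cells; inconclusive means readout between -30 and a set limit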;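 further: plate controls were DMSO wells for no effect and camptothecin positive control wells for full effect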
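PC3M cells stably expressing PTB-GFP, 750–1000 cells/well, treated 16 h at 37 °C with compound (23 nl of library stock), in duplicate. After paraformaldehyde fixation and Hoechst stain, imaged at 20x; PNC prevalence scored by image analysis.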
HPGD block: blocks human HPGD enzyme activity; purified HPGD, NADH fluorescence kinetic, PGE2 substrate; Potency, µM, without a hit: top-dose activity change, negative = inhibition, actives largely listed as inhibitors; hit rate 4.3% among 150,000; AID 894; further: potency means the concentration at half of the fitted maximal effect
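NADH formation kinetics: reaction with 30 uM PGE2 and 1 mM NAD+ (final), 20 nM enzyme, Tris-HCl pH 8 with Tween 20, after 15 min compound preincubation at room temperature. Fluorescence change, last versus first of five reads.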
IMPase Li inh: membrane-permeable IMPase blocker, potentiated with lithium; Potency, µM (highest dose often 59.4 µM), for inactives: at the highest dose activity, negative = IMPase inhibition, actives largely listed as inhibitors; CHO-M1 cells, IP1 TR-FRET (IP-One), carbachol + lithium; hit rate 0.35% among 210,000; active means well fitted inhibition curve with a large enough effect; inconclusive means small, poorly fitted or top-dose-only effect; inactive means no such curve, though single readings can be large or run the other way;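 further: IP1 builds up when IMPase is blocked and the TR-FRET signal falls; potency means the concentration at half of the fitted maximal effect; plate controls were basal vehicle for no effect and high inhibitor control for full effect; nearly all actives have a fitted effect of over 50% in size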
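CHO cells stably expressing M1 receptor (2000/well, cultured 16–30 h) treated 30 min at 37C with compound plus low lithium. Cytosolic IP1 by TR-FRET (665/620 ratio and 620 channel) after 10 min lysis; AC50 by Hill fit.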
IMPase cell inh: IMPase inhibition in cells; P97697; CHO-M1 cells, IP1 accumulation, HTRF TR-FRET ratio; inhibition (IP1 accumulation), % at 46.1 µM; 120,000 tested, under 10 active; active means well fitted curve in the direction sought with a large enough effect in the signal ratio, not every such curve was filed as active; inconclusive means small, poorly fitted or top-dose-only effect, or a change in a side signal; inactive means no such curve, though single readings can be large or run the other way; the % refers to the signal ratio;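 further: cells stimulated with carbachol in lithium chloride buffer; plate controls were DMSO basal wells for no effect and reference inhibitor wells for full effect; higher means more IMPase inhibition seen as more IP1 and lower FRET ratio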
Target sequence (P97697 whole entry, looked up): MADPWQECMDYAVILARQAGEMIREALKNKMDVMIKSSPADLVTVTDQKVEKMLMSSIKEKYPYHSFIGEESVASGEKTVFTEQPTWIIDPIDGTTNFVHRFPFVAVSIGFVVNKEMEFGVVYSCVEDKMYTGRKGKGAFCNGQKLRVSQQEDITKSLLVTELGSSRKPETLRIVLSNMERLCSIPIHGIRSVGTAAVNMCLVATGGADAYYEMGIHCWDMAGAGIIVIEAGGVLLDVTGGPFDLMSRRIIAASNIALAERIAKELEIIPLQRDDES
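CHO-M1, 2000 cells/well, cultured 16–30 h; cpd up to 46 uM; carbachol (50 uM solution, stimulation buffer w/ 50 mM LiCl, pH 7.4), 30 min 37C; IP-One TR-FRET, 10 min RT; Ex 320/Em 665, 620; Hill-fit AC50.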
Starred values were filed as active, the others as inactive; u = inconclusive; x = no result shown; [ ] = remark or other dose. Unless noted, the call rests on the fitted dose curve; in most records, active means well fitted inhibition curve with a large enough effect (not every such curve was filed as active); inconclusive means small, poorly fitted or top-dose-only effect, or another doubt; inactive means no such curve, though single readings can be large or run the other way. Unless noted, on the % scale 0 is the no-effect control and ±100 the full control effect.

SMILES | ALDH1A1 inh | PNC assembly inh | HPGD block | IMPase Li inh | IMPase cell inh
COc1ccc(S(=O)(=O)Cc2ccc(C(=O)N3CCN(Cc4ccccc4)CC3)o2)cc1 | 13µM* | u | -16% | 20%[38.3 µM] | 9
CCN(CC)c1ccc(N=Cc2ccc(N(CC)CC)cc2O)cc1 | 1.8µM* | u | -7% | 33%[38.3 µM] | 14
Cc1c(-c2ncn[nH]2)sc(C#N)c1-c1ccccc1 | 25µM* | x | x | 2% | x
Cc1ccc(C#N)c(SCC(=O)Nc2nccs2)n1 | 3% | x | x | 13µM* | x
COc1cccc(C(=O)N(Cc2ccc(N(C)C)cc2)C2CCS(=O)(=O)C2)c1 (configuration not stated) | 14µM* | -15 | -7% | 9%[38.3 µM] | 10
Cc1ccc(OCC(=O)NC2CCCC2)c(C)c1 | 14% | u | 28µM* | -6%[38.3 µM] | 2
C=CCSc1nnc(-c2cnn(-c3ccccc3)c2-n2cccc2)n1C | -10% | -23 | u | 53%[38.3 µM] | 0
CS(=O)(=O)N1CCc2cc(-c3csc(NCC4CCCO4)n3)ccc21 (configuration not stated) | 14µM* | u | 40µM* | -2%[38.3 µM] | 6
O=C(Cc1ccccc1Cl)NC1(O)C(=O)c2ccccc2C1=O | 1.1µM* | x | x | x | x
N#CC1=C(N)OC2=C(CCc3ccccc32)C1c1ccccc1 (configuration not stated) | u | -83* | -9% | 10% | x
O=C1[C@H]2[C@@H](C(=O)N1c1cc(Cl)cc(Cl)c1)[C@]1(C(=O)Nc3ccccc31)N1CCC[C@@H]21 | u | -3 | -12% | -6%[38.3 µM] | 1
COc1ccc(Cc2nnc(NS(=O)(=O)c3ccccc3)s2)cc1 | u | x | x | -5% | x
O=C(Nc1ccc2cn[nH]c2c1)c1c(Cl)cccc1Cl | -2% | -23 | 22µM* | 2% | 6
Cc1cc(C)n(CC(O)Cn2ccc3ccccc32)n1 (configuration not stated) | -16% | 11 | u | 9%[38.3 µM] | 4
CCCCc1nc2ccccc2c(NC(=O)CN2CCCC2)c1CCC | u | -100* | -5% | 6% | 3
O=C1CN(C(=O)CNCc2ccccc2Cl)c2ccccc2N1 | 20µM* | x | x | x | x
COc1cccc2c(=S)c(CCC(C)=O)c(C)[nH]c12 | u | 12 | u | 10µM* | -20
COc1ccc2c(c1)O[C@H](c1ccc3c(c1)OCO3)[C@@H](OC(=O)Nc1ccc(OC(F)F)cc1)C2=O | 6% | x | -6% | 17% | x
COc1ccc(Cl)cc1NS(=O)(=O)c1ccc(S(=O)(=O)N2CCCC2)cc1 | 28µM* | -17 | -7% | 2%[38.3 µM] | 0
CN(C)c1ccc(-c2nccc(NCc3cccs3)n2)cc1 | u | x | x | -1% | x
N/N=C1/CC(=O)NC(=O)N1 | u | x | u | -5% | x
Cc1cccc2cc(C(c3nnnn3CC3CCCO3)N3CCc4ccccc4C3)c(=O)[nH]c12 (configuration not stated) | 13µM* | 22 | -24% | 1%[38.3 µM] | 6
COc1ccccc1C1C=C(c2ccc(Cl)cc2)Nc2nc(-c3ccc(Cl)cc3)nn21 (configuration not stated) | x | x | x | x | -9
O=C(O)/C=C\C(=O)Nc1ccc2c(c1)-c1ccccc1C2 | -9%[13.5 µM] | x | -13% | -14% | x
COc1ccc(-c2nc(C)sc2CC(=O)O)cc1OC | -7% | x | x | -4% | x
SMILES | ALDH1A1 inh | PNC assembly inh | HPGD block | IMPase Li inh | IMPase cell inh
CS(=O)(=O)N1CCCC(C(=O)NCCc2ccc(Cl)cc2)C1 (configuration not stated) | -2% | -13 | -9% | 1%[38.3 µM] | -6
Fc1ccc(CNCc2ccccc2C(F)(F)F)cc1 | 5% | -114* | -7% | -3% | x
O=C(CN1CCN(c2ccccc2)CC1)Nc1ccc2c(c1)OCCO2 | 9% | x | x | -4% | x
O=C(CCl)Nc1cc2[nH]c(=O)[nH]c2cc1Br | 2µM* | x | x | 0% | x
CNC(=O)C1(C)C=CCN1C(=O)OC (configuration not stated) | 4% | x | -1% | -2% | x
COc1cc(NC(=O)C(=O)NNC(=O)C2CCCCC2)c(OC)cc1Cl | 3% | -95* | -16% | -10% | x
CCN(CC)c1ccc2c(c1)oc(=O)c1c(Cl)cc(=O)oc12 | 2.2µM* | -4 | 5.6µM* | 35%[38.3 µM] | -8
Cc1noc(C)c1C(=O)Nc1sc(C)c(-c2ccccc2)c1C#N | 10µM* | u | -29% | 4%[38.3 µM] | -3
CCC(C)(C)n1nnnc1C(c1cccs1)N1CCc2ccccc21 (configuration not stated) | 14µM* | -5 | -17% | 28%[38.3 µM] | -7
CC(=O)Nc1ccc(N2C(=O)CC(c3ccccc3)CC2=O)cc1 | 2% | -9 | -13% | 1%[38.3 µM] | 1
Cc1ccc(S(=O)(=O)N[C@H]2COC(=O)C/C=C\[C@@H](C)[C@H](NS(=O)(=O)c3ccc(C)cc3)COC(=O)C/C=C\[C@H]2C)cc1 | 15%[13.5 µM] | x | x | x | x
CCCOc1cccc(C(=O)NC(=S)Nc2cccc(NC(=O)c3ccccc3Cl)c2)c1 | 13µM* | u | -12% | 7% | x
CCCCC/C=C\C/C=C\C/C=C\CCCCCCC(=O)NCC(=O)O | 3% | x | -6% | 1% | x
Cc1[nH]nc(SCC(=O)N2CCCCCC2)c1[N+](=O)[O-] | u | x | x | 10% | x
O=[N+]([O-])c1ccc(-n2nnnc2CN2CCCCC2)cc1 | 20µM* | x | x | 3% | x
COc1ccc(CCNC(=O)c2nc3ncccn3n2)cc1OC | 0% | -107* | 2% | 20%[38.3 µM] | 0
NC(=O)c1csc(-c2ccncc2)n1 | -1% | u | -8% | -6% | 4
COC(=O)[C@H](C)NC(=O)C/C=C\[C@@H](C)CO | 8%[13.5 µM] | x | x | x | x
COC(=O)c1c(N2C(=O)CCC2=O)sc2c1CCCC2 | u | 30 | -5% | -5%[38.3 µM] | 3
COC(=O)c1cc(O)c(OCc2ccccc2)c(O)c1 | -6% | -85* | u | 17%[38.3 µM] | -1
COCCN1C(=O)C(CC(=O)Nc2ccc(C(C)=O)cc2)SC1=Nc1ccccc1 (configuration not stated) | -8% | -3 | -5% | 2%[38.3 µM] | 11
Cc1ccc(S(=O)(=O)n2nc(-c3ccc(Cl)cc3)nc2NCc2ccco2)cc1 | 3.5µM* | -2 | -24% | 39%[38.3 µM] | 8
Cc1ccc(OCC(=O)c2cc(C)n(-c3ccccc3)c2C)c([N+](=O)[O-])n1 | u | u | -10% | 6% | 20
CC(=O)n1cc(C(C[N+](=O)[O-])SCCN)c2ccccc21 (configuration not stated) | 4% | -14 | 25µM* | 19%[38.3 µM] | 12
C=CCOC(=O)C(C(C)=O)C(NC(=O)OC)c1cccc(C(F)(F)F)c1 (configuration not stated) | 17%[13.5 µM] | x | x | x | x
COc1ccc(CCNC(=O)C(=O)N2CCCCC2)cc1OC | u | u | 0% | 5% | 2
c1ccc(N2CCN(c3nc4ccccc4[nH]3)CC2)nc1 | -4% | x | x | 3% | x
